Assay results taken from PubChem BioAssay (NCATS).
Records with an inconclusive call do not appear. Calls of active or inactive are those of the source. Unless noted, calls come from the whole dose curve; as a rule, active = well fitted curve in the direction sought with a large enough effect; inconclusive = small, poorly fitted or top-dose-only effect, or another doubt; inactive = no such curve, though single readings can be large; an effect the other way counts as inactive or inconclusive.

How the values were obtained:
[1] = biological target: Rap guanine nucleotide exchange factor 3 (Homo sapiens) (UniProt O95398); experiment: Confirmatory qHTS for agonist of cAMP-regulated guanine nucleotide exchange factor 3 (EPAC1) (AID 1645881);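 note: EPAC1 catalysed release of BODIPY-GDP from Rap1B seen as fluorescence loss; 100% = effect of cAMP agonist control; nearly all actives have a fitted effect of over 75% in size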
Sequence of Rap guanine nucleotide exchange factor 3 (Homo sapiens) (O95398 whole entry, looked up): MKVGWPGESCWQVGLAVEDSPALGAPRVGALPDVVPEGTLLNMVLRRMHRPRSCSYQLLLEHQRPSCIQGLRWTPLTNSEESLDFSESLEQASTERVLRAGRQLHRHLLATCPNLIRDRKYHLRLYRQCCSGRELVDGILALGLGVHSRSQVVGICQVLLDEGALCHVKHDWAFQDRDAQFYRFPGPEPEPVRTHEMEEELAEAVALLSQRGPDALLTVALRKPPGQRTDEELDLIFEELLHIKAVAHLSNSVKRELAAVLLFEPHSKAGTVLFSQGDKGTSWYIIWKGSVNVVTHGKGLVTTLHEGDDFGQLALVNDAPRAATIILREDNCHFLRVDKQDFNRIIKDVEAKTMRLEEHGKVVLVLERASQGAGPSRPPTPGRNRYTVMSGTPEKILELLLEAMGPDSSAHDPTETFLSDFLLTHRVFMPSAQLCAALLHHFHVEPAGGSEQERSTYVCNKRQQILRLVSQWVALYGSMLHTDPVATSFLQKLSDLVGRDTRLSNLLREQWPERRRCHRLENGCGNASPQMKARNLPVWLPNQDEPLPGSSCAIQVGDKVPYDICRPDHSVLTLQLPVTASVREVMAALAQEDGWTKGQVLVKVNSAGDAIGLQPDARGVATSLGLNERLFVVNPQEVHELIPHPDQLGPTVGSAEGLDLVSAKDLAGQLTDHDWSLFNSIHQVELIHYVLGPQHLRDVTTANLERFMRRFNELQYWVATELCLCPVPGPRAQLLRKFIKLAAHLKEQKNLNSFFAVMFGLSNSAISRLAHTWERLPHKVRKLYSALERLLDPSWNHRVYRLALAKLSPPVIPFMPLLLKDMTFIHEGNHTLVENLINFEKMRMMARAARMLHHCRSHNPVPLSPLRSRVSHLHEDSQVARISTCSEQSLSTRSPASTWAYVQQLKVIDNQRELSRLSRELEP

[2] = biological target: Rap guanine nucleotide exchange factor 4 (Homo sapiens) (UniProt Q8WZA2); experiment: Confirmatory qHTS for antagonist of cAMP-regulated guanine nucleotide exchange factor 4 (EPAC2) (AID 1645885); note: % is set by controls: 0 for no effect and ±100 for the full control effect; nearly all actives have a fitted effect of over 25% in size
Sequence of Rap guanine nucleotide exchange factor 4 (Homo sapiens) (Q8WZA2 whole entry, looked up): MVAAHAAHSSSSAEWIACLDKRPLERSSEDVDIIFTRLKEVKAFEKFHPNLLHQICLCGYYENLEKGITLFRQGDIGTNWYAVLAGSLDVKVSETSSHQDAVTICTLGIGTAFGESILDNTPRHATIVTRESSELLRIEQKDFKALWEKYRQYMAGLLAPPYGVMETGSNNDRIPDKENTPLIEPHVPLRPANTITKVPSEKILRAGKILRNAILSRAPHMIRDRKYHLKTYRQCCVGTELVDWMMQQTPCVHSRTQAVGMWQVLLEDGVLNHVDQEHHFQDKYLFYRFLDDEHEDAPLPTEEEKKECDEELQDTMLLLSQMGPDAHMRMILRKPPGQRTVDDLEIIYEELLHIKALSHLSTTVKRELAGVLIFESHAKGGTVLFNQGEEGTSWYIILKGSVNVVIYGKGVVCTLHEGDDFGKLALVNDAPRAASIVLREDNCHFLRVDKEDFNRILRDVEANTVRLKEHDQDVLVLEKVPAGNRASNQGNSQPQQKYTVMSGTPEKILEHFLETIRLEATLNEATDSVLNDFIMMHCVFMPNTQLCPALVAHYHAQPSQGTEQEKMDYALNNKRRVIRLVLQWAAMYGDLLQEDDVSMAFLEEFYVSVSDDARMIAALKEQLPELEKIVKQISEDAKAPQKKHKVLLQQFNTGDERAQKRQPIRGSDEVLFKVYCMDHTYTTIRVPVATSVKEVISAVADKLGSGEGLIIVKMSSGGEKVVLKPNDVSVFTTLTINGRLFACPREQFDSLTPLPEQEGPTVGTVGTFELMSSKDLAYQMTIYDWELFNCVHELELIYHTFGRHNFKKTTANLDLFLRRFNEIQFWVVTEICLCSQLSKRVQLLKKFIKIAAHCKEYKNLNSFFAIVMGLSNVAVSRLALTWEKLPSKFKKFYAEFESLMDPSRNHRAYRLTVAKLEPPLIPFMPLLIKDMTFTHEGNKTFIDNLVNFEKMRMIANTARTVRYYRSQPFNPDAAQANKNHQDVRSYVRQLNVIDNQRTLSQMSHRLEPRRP

[3] = biological target: Rap guanine nucleotide exchange factor 3 (Homo sapiens) (UniProt O95398); experiment: Counterscreen qHTS for antagonist of cAMP-regulated guanine nucleotide exchange factor 3 (EPAC1) (AID 1645888);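 note: fluorescence loss as bound BODIPY-GDP is released from Rap1B; % of control where 0% means no effect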
Procedure, shortened: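 Measured: fluorescence of BODIPY-GDP bound to Rap1B, which falls as exchange proceeds. Conditions include 50 uM competing GDP, 5 and 30 min reads, and a later cAMP challenge for antagonist detection.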

[4] = biological target: DNA repair nuclease/redox regulator APEX1 (Homo sapiens) (UniProt P27695); experiment: qHTS Validation Assay for Inhibitors of the Human Apurinic/apyrimidinic Endonuclease 1 (APE1) (AID 1705;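 note: TAMRA fluorescence gain over two minutes as APE1 cuts a quenched THF abasic duplex; % is set by controls: 0 for no effect and ±100 for the full control effect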)
Procedure, shortened: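 Substrate: 50 nM final fluorophore/quencher THF-abasic duplex. Enzyme preincubated with compounds 15 min, RT. Progress derived from fluorescence difference, third minus first kinetic read.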

[5] = Counterscreen for APE1 Inhibitors: Fluorescent Dye Displacement Validation Assay (AID 1707);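 note: plate controls were ThO with dsDNA and no compound for no effect and ThO without dsDNA for full effect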
Procedure, shortened: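 Thiazole Orange (250 nM) bound to 50 nM TAMRA-labelled dsDNA with tetrahydrofuran abasic site; displacement by DNA-binding compounds lowers fluorescence. Buffer 50 mM Tris-HCl pH 7.5, 50 mM NaCl, 2 mM MgCl2, 0.01% Tween-20; endpoint read at 480/540 nm.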

[6] = biological target: Endonuclease 4 (Escherichia coli (strain K12)) (UniProt P0A6C1); experiment: Counterscreen for APE1 Inhibitors: qHTS Validation Assay for Inhibitors of Endonuclease IV (AID 1708); note: % is set by controls: 0 for no effect and ±100 for the full control effect
Procedure, shortened: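 2 nM enzyme was preincubated with compounds for 15 min at room temperature in 50 mM Tris-HCl pH 7.5, 50 mM NaCl, 2 mM MgCl2, 1 mM DTT, 0.01% Tween-20. 50 nM THF-abasic TAMRA/BHQ-2 duplex substrate started the reaction.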

[7] = qHTS for differential inhibitors of proliferation of Plasmodium falciparum line GB4 (AID 1816); settings: Potency: Plasmodium falciparum GB4 proliferation inhibition;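 note: parasite growth measured after 72 h incubation; 0% = vehicle DMSO and -100% = reference inhibitor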
[8] = qHTS for differential inhibitors of proliferation of Plasmodium falciparum line 3D7 (AID 1876);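 note: parasite growth measured after three days of culture; 0% = vehicle wells and -100% = reference inhibitor wells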
[9] = qHTS for differential inhibitors of proliferation of Plasmodium falciparum line D10 (AID 1877);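 note: parasites grown with compound for 72 h before DNA staining; plate controls were vehicle wells for no effect and reference inhibitor wells for full effect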
[10] = qHTS for differential inhibitors of proliferation of Plasmodium falciparum line Dd2 (AID 1882); settings: Potency: Plasmodium falciparum Dd2 proliferation inhibition;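 note: compound exposure of 72 h on infected erythrocytes; plate controls were DMSO vehicle for no effect and 0.29 µM artemisinin for full effect; nearly all actives have a fitted effect of over 65% in size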
Procedure, shortened: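 SYBR Green I DNA fluorescence read-out, ex 485/em 535 nm. Signals were normalized to 0.29 uM artemisinin and DMSO wells, then corrected using vehicle-only plates flanking each stack. Parasite growth ran 72 h in erythrocytes before lysis.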

[11] = qHTS for differential inhibitors of proliferation of Plasmodium falciparum line W2 (AID 1883); settings: Potency: Plasmodium falciparum W2 proliferation inhibition;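 note: parasites grown with compound for 72 h before lysis and staining; 0% = vehicle wells and -100% = control inhibitor wells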
[12] = biological target: Ferritin light chain (Equus caballus) (UniProt P02791); experiment: qHTS Validation Assay for Identification of Novel General Anesthetics (AID 2323); note: % is set by controls: 0 for no effect and ±100 for the full control effect
Sequence of Ferritin light chain (Equus caballus) (P02791 2-175 limits assumed): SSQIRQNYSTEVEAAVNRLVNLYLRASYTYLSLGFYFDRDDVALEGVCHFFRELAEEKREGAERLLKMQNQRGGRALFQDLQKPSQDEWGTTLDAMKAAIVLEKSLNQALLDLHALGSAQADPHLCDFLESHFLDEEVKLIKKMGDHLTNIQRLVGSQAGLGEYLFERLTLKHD
Procedure, shortened: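 Normalized fluorescence response, scaled between free 1-AMA and 1-AMA/apoferritin complex, fitted to a four-parameter Hill equation for concentration-effect values. Binding mix: 10 uM horse-spleen apoferritin, 50% saturated 1-AMA in PBS; read 380/535 nm after 10 min.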

[13] = biological target: ATP-dependent DNA helicase Q1 (Homo sapiens) (UniProt P46063); experiment: qHTS Validation Assay for Inhibitors of RecQ-Like Dna Helicase 1 (RECQ1) (AID 2353);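 note: plate controls were DMSO vehicle for no effect and enzyme-free control for full effect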
Procedure, shortened: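 50 nM RECQ1T1 preincubated 15 min with compound in Tris pH 8.0 buffer with MgCl2, DTT, Tween-20 and 2.5 ug/ml poly(dI-dC); started with 200 nM TAMRA/BHQ-2 forked duplex and 2 mM ATP. Unwinding read as fluorescence (525/598 nm), two reads 2 h apart.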

[14] = Validation screen for inhibitors of Lassa infection (AID 463096; calls by dose curve; note: potency is the fitted concentration of half-maximal effect)
[15] = Quantitative high throughput screen for delayed death inhibitors of the malarial parasite plastid, 48 hour incubation (AID 488752); note: % is set by controls: 0 for no effect and ±100 for the full control effect; nearly all actives have a fitted effect of over 65% in size
Procedure, shortened: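 Erythrocytes infected with P. falciparum carrying an integrated firefly luciferase reporter (2% hematocrit, 0.1% parasitemia final) were exposed to compounds in RPMI 1640/0.5% Albumax for 48 h at 37 C, 5% CO2. Growth inhibition was scored as reduced luminescence.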

[16] = biological target: Thyrotropin receptor (Homo sapiens) (UniProt P16473); experiment: qHTS Assay for Antagonists of the Thyroid Stimulating Hormone Receptor (AID 488980); note: 0% is about no effect
Sequence of Thyrotropin receptor (Homo sapiens) (P16473 whole entry, looked up): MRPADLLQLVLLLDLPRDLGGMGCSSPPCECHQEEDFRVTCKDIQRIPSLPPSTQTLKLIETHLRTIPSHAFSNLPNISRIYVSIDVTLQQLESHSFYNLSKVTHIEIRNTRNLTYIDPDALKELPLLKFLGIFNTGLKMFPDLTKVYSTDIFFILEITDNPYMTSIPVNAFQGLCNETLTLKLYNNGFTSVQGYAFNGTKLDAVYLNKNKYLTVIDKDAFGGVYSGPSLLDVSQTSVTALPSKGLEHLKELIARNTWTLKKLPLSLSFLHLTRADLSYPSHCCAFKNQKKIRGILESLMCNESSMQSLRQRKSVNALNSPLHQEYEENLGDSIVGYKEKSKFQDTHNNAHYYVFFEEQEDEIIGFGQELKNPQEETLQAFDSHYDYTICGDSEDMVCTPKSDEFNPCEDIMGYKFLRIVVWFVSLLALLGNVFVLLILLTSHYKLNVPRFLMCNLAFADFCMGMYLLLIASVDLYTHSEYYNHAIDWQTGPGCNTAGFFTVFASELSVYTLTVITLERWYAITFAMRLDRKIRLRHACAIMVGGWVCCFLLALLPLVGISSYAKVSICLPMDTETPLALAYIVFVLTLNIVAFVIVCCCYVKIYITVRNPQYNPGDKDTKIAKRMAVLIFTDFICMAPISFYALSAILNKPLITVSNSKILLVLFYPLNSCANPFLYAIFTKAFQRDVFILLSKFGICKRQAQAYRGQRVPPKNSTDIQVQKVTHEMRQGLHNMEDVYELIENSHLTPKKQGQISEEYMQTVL
Procedure, shortened: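 Inhibition of TSH-stimulated cAMP accumulation was quantified by homogeneous time-resolved FRET in TSHR-transfected HEK293 cells. Agonist: TSH, 4 nM final (EC80).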

[17] = biological target: Thyrotropin-releasing hormone receptor (Homo sapiens) (UniProt P34981); experiment: qHTS for Small Molecule Agonists and Allosteric Enhancers of Human TRH Receptor: Validation Screen for Agonists (AID 493127;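 active = calcium activation more than 3 SD above the typical response in the agonist read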;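 note: intracellular calcium rise by fluo-8 fluorescence before TRH EC20 addition; 0% is about no effect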); settings: TRH receptor agonist cell assay; at 2 µM; hits give high values
Procedure, shortened: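 TRHR-expressing cells were plated overnight in serum-containing medium, then loaded with fluo-8 calcium dye at room temperature for 30 min–1.5 h. After a 10 s baseline, compound was pin-transferred and calcium fluorescence (ex 480/em 530) read kinetically for agonist response.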

[18] = biological target: Galactokinase (Homo sapiens) (UniProt P51570); experiment: qHTS Validation Assay for Inhibitors of Human Galactokinase (GALK) (AID 493189); note: 0% is about no effect
Procedure, shortened: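 Enzyme activity is inferred from ATP consumption: human GALK phosphorylates galactose (100 uM) using 35 uM ATP for 1 h at room temperature, and luciferase-based Kinase-Glo Plus reports unconsumed ATP.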

[19] = Validation screen for small molecules that induce DNA re-replication in SW480 colon adenocarcinoma cells (AID 504364); note: 0% is about no effect
Procedure, shortened: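 SW480 cells seeded at 250 per well were exposed to compound or DMSO for 48 hr at 37 C, 5% CO2, then stained with Hoechst for 40 min. DNA content per nucleus was imaged (405 nm ex, 500-530 nm em).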

[20] = biological target: Voltage-gated inwardly rectifying potassium channel KCNH2 (Homo sapiens) (UniProt Q12809); experiment: qHTS Assay for Small Molecule Inhibitors of the Human hERG Channel Activity (AID 588834);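 note: top concentration of the series differs between compounds; % is set by controls: 0 for no effect and ±100 for the full control effect; lower thallium flux fluorescence means stronger hERG block; nearly all actives have a fitted effect of over 50% in size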
Sequence of Voltage-gated inwardly rectifying potassium channel KCNH2 (Homo sapiens) (Q12809 whole entry, looked up): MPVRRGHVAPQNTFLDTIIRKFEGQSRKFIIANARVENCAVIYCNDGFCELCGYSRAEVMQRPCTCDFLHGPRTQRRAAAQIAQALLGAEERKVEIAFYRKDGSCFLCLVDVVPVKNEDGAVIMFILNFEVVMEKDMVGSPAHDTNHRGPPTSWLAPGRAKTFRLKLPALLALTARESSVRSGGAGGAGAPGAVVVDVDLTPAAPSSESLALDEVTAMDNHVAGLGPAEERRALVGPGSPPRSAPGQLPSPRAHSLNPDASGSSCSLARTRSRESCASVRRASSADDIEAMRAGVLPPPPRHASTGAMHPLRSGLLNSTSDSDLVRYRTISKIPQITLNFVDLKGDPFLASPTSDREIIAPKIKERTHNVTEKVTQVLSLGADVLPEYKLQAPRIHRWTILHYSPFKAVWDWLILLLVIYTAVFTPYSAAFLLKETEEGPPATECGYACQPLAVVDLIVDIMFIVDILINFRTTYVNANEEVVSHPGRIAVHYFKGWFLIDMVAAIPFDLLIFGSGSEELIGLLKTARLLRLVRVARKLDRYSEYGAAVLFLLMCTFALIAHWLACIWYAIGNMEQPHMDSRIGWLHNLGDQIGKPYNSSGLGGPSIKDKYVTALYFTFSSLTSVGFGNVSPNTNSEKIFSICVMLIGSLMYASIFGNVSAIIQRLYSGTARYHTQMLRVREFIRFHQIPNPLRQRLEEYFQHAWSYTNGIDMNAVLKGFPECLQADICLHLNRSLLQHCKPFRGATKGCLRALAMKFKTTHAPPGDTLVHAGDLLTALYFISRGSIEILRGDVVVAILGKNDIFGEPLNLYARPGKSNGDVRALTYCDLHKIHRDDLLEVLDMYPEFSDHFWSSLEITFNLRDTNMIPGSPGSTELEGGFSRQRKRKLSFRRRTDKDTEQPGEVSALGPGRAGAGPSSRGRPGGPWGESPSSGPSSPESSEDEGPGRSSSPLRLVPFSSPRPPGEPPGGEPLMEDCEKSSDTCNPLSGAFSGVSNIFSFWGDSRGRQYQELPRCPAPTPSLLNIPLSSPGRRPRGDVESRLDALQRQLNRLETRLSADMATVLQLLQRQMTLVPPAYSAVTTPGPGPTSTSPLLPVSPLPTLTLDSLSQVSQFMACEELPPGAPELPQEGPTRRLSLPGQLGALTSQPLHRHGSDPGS
Procedure, shortened: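 Blockade is seen as reduced FluxOR thallium-flux fluorescence in U2OS cells expressing hERG from a BacMam construct, in Opti-MEM with 2% FCS. Concentration-response data fitted to the Hill equation for AC50.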

[21] = biological target: Lysosomal acid glucosylceramidase (Homo sapiens) (UniProt P04062); experiment: Glucocerebrosidase-p2 (AID 348; in the data active = potency below about 10 µM; note: potency is the fitted concentration of half-maximal effect); settings: purified GBA, blue fluorogenic substrate, 40 min
Procedure, shortened: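 Compounds titrated from 0.6 nM upwards against 0.2 nM enzyme in pH 5.9 citric acid/KH2PO4, taurocholate, tween-20; blue fluorogenic substrate 80 uM, 40 min room temperature, stopped and read Ex 365/Em 440 for AC50.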

[22] = AP1 Signaling Pathway (AID 357; active = well fitted curve in either direction with a large enough effect, not every such curve was filed as active;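 note: ME-180 reporter cells stimulated with EGF at its EC50 level; % is set by controls: 0 for no effect and ±100 for the full control effect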)
Procedure, shortened: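 First, ME-180 AP-1-bla cells were cultured overnight at 37 °C in low-serum Opti-MEM. Next, titrated compounds with EC50 EGF were incubated 5 hours. Finally, CCF4 was added for 2.5 hours and the 460/530 nm ratio recorded.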

[23] = biological target: Cytochrome P450 1A2 (Homo sapiens) (UniProt P05177); experiment: p450-cyp1a2 (AID 410; calls by dose curve; note: potency is the fitted concentration of half-maximal effect)
Procedure, shortened: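 Human CYP1A2 (20nM) demethylated Luciferin-ME at its Km (100uM) in 100mM KPO4. After 10 min compound preincubation, NADPH regeneration ran the reaction 60 min at room temperature. Luciferin was read by luminescence, normalized to 57 uM furafylline.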

[24] = NFAT Signaling Pathway (AID 444; active = well fitted curve in either direction with a large enough effect, not every such curve was filed as active); settings: Jurkat NFAT-bla M1, carbachol, beta-lactamase ratio, 5 h; at 7.69 µM (top of the series)
Procedure, shortened: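 Jurkat cells carrying an NFAT-driven β-lactamase reporter and co-transfected muscarinic M1 receptor were treated with compound plus carbachol (1 uM final, an EC50 level) for 5 h at 37 °C. CCF4 loading followed for 1 h at RT; 460/530 nm ratio gave %activity.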

[25] = Stat Signaling Pathway (AID 446; active = well fitted curve in either direction with a large enough effect, not every such curve was filed as active)
Procedure, shortened: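 ME-180 cells carrying a SIE-driven beta-lactamase reporter are stimulated with 40 pM IL-6 for 5 h at 37C in the presence of compound. The 460/530 nm FRET substrate ratio is read after 2.5 h at RT. Data are normalised to 300 pM IL-6 and to 125 nM JAK inhibitor controls.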

[26] = biological target: Glucocorticoid receptor (Homo sapiens) (UniProt P04150); experiment: GR-GFP Redistribution (AID 450;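 active = compounds whose dose series gives a full or clear partial fitted curve of increased nuclear translocation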; note: potency is the fitted concentration of half-maximal effect); settings: U2OS GR-GFP nuclear translocation, laser cytometry, 2 h
Sequence of Glucocorticoid receptor (Homo sapiens) (P04150 whole entry, looked up, the tested form may be a part): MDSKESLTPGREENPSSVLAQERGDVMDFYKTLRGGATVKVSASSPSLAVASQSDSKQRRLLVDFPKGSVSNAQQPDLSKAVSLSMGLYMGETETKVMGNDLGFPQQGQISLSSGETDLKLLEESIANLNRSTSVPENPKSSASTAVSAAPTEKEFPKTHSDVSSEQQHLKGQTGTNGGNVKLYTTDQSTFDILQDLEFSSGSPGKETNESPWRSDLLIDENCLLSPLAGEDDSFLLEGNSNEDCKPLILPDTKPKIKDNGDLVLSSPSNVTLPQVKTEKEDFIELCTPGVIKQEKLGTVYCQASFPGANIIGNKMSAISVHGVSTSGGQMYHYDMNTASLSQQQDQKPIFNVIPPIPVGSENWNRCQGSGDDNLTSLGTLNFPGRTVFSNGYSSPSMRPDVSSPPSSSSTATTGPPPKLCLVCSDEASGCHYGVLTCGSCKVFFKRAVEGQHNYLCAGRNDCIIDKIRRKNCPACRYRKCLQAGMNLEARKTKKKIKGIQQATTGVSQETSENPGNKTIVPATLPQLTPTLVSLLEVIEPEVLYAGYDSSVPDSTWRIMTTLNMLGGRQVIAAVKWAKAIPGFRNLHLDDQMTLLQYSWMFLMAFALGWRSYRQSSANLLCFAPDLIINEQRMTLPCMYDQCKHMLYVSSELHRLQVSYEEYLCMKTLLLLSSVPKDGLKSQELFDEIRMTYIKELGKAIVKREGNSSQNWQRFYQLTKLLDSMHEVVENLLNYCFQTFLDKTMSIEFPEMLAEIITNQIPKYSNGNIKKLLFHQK

[27] = biological target: Glucocorticoid receptor (Homo sapiens) (UniProt P04150); experiment: GR-EFC Redistribution (AID 451; calls by dose curve; note: potency is the fitted concentration of half-maximal effect); settings: CHO-K1 GR-EFC translocation, beta-gal luminescence, 2 h
Procedure, shortened: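 CHO-K1 cells stably expressing nuclear-localized β-gal enzyme acceptor and GR fused C-terminally to the enzyme donor fragment; ligand-driven nuclear translocation restores β-gal by complementation. Compounds titrated up to 46 uM final, 2 h at 37 °C; luminescence read.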

[28] = biological target: Mitogen-activated protein kinase 10 (Mus musculus) (UniProt Q61831); experiment: JNK3 AlphaScreen Assay (AID 530; active = well fitted curve in either direction with a large enough effect, not every such curve was filed as active)
Procedure, shortened: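 JNK3 came from HepG2 lysates pre-activated with IL-1beta and TNF-alpha and phosphorylated biotinylated GST-cJun (1-79) at 10 uM ATP, pH 7.6, room temperature. Compounds were titrated. AlphaScreen signal used anti-phospho-cJun (Ser73) antibody.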

[29] = biological target: 3',5'-cyclic-AMP phosphodiesterase 4B (Homo sapiens) (UniProt Q07343); experiment: qHTS Assay for Inhibitors of PDE-IV (AID 607; active = well fitted activation curve with a large enough effect in the main read-out, with a control signal flat, not every such curve was filed as active; note: % of control where 0% means no effect)
Procedure, shortened: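 HEK293 ACTOne cells with CNG channel (1000/well), endogenous PDE4; membrane potential dye, compounds up to 22.9 uM final. Fluorescence Ex 535/Em 590; RO 20-1724 (100 uM final) as reference.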

[30] = biological target: Rap guanine nucleotide exchange factor 4 (Homo sapiens) (UniProt Q8WZA2); experiment: Confirmatory qHTS for agonist of cAMP-regulated guanine nucleotide exchange factor 4 (EPAC2) (AID 1645884);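 note: nucleotide exchange releases bodipy-GDP from Rap1 and this lowers its fluorescence; % is set by controls: 0 for no effect and ±100 for the full control effect; nearly all actives have a fitted effect of over 65% in size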

O=C1NC(=O)N(Cc2ccc(F)cc2)C(=O)/C1=C\c1ccoc1
inactive: Potency [1] | Potency [2] | outcome [3]

C[C@@H]1O[C@@H](O[C@H]2C[C@@H](O)[C@]3(CO)[C@H]4[C@H](O)C[C@]5(C)[C@@H]([C@@H]6COC(=O)C6)CC[C@]5(O)[C@@H]4CC[C@]3(O)C2)[C@H](O)[C@H](O)[C@H]1O
inactive: Potency [4] | outcome [5] | Potency [6] | Potency [7] | Potency [8] | Potency [9] | Potency [10] | Potency [11] | Potency [12] | outcome [13] | Potency [15] | outcome [16] | activation [17] 1.38% | outcome [18] | outcome [19] | Potency [20]
active: Potency [14] 1.58 µM

Cc1cc(/C=C2/C(=O)NC(=O)N(Cc3ccco3)C2=O)c(C)n1-c1ccccc1
inactive: Potency [2] | outcome [3]

O=C1NC(=S)NC(=O)C1=Cc1cccc2cc3ccccc3cc12
active: Potency [23] 0.398 µM
inactive: Potency [21] > 11.4 µM | outcome [22] | activity change, negative = inhibition [24] -8.51% | outcome [25] | Potency [26] > 46 µM | Potency [27] > 9.22 µM | activity change, negative = inhibition [28] -7.37% [at 11.4 µM] | Potency [29] | Potency [1] | Potency [30] | outcome [3]
